In PubChem BioAssay (NCATS):
Activity calls are given as the source filed them. Calls come from the whole dose curve; as a rule, active = well fitted activation curve with a large enough effect; inconclusive = small, poorly fitted or top-dose-only effect; inactive = flat fitted curve, though single readings scatter.

experiment: Cellular Toxicity (caspase-3) SHSY5Y (AID 657); settings: SH-SY5Y caspase-3 activation, DMSO zero, 10 µM staurosporine = 100%; series mostly up to 91.7 µM
Description: NIH Chemical Genomics Center [NCGC]
NIH Molecular Libraries Screening Centers Network [MLSCN]
National Institutes of Environmental Health Sciences [NIEHS]
National Toxicology Program [NTP]
We have developed a 1536-well cell-based assay for quantitative high throughput screening (qHTS) against a number of cell lines to determine in vitro caspase 3/7 activity of small molecules. This particular assay uses the SH-SY5Y cell line which is derived from human neuroblastoma.
NCGC Assay Protocol Summary:
The Caspase-Glo 3/7 assay (Promega) is a homogeneous method to measure caspase-3 and caspase-7 activities in cultured cells. The quantitation of caspase 3/7 activity is based on the cleavage of a peptide-aminoluciferin substrate. After caspase cleaves the substrate the free aminoluciferin is liberated and serves as the substrate of luciferase, which generates the light. The luminescent signal is proportional to the amount of caspase 3/7 activity present.
Using the Caspase-Glo 3/7 assay, the amount of caspase 3/7 activity was measured in the SH-SY5Y cell line with complete culture medium following compound treatment for 16 hours. The assay was performed in opaque white 1536-well plates. In the screen, staurosporine and doxorubicin were used as positive controls. Library compounds were measured for their ability to cause the activation of caspase 3/7 in the cell line, as reflected by an increase in luminescence signal, in a concentration-dependent manner. Data were normalized to the controls for basal activity (DMSO only) and 100% stimulation (10 uM staurosporine). AC50 values were determined from concentration-response data modeled with the standard Hill equation.
qHTS protocol for caspase 3/7 assay in SH-SY5Y cells
[Step] [Parameter] [Value] [Description]
1. Reagent; 5 uL; 1500 SH-SY5Y cells/well
2. Time; 5 hr; 37 °C incubation
4. Controls; 23 nL; doxorubicin 7 pM to 100 uM & staurosporine 1.4 pM to 20 uM
5. Time; 16 hr; 37 °C incubation
6. Reagent; 5 uL; Caspase-Glo 3/7 reagent
7. Time; 1 hr; Room Temperature
8. Detection; Luminescence; Viewlux plate reader
Keywords: caspase 3/7, apoptosis, SH-SY5Y cell line, luminescence, NTPHTS, NTPHTS_NCGC, NIEHS, EPA, DSSTox, MLSMR, MLSCN, NIH Roadmap, qHTS, NCGC

SMILES | outcome
CC1=CC(C)(C)Nc2ccccc21 | inactive
C=CCc1ccc(OC)c(OC)c1 | inactive
CC(C)=CCCC(C)CCO (stereo not given) | inactive
CCC(C)c1ccccc1O (stereo not given) | inactive
COc1c2ccoc2cc2oc(=O)ccc12 | inactive
CCCCCCCCO | inactive
COCC(=O)O | inactive
CCCCC(CC)CN (stereo not given) | inactive
Nc1ccc(S(=O)(=O)O)cc1 | inactive
Clc1cc(Cl)c(Cl)cc1Cl | inactive
CN(C)CCCCCCN(C)C | inactive
CCO | inactive
O=C1c2ccccc2C(=O)C1c1ccc2ccccc2n1 | inactive
CC12CCC(CC1=O)C2(C)C (stereo not given) | inactive
ClCCCl | inactive
O=NO | inactive
O=C1CCc2ccccc2O1 | inactive
CCO[Si](CCCN)(OCC)OCC | inactive
CCC(O)OC(O)CC (stereo not given) | inactive
Clc1cc(Cl)c(Cl)c(Cl)c1Cl | inactive

SMILES | outcome
C/C=C\c1ccc(OC)cc1 | inactive
Cc1ccc([N+](=O)[O-])c(C)c1 | inactive
COc1cc(/C=C/c2ccccc2)oc(=O)c1 | inactive
CC1=C2[C@H](/C=C(\C)C(=O)O)CC[C@@H](C)[C@H]2CC1 | inactive
C=Cc1ccccc1Cl | inactive
c1ccccc1 | inactive
O=C(O)c1ccccc1 | inactive
CCCCCCCCCCCCCCC1CO1 (stereo not given) | inactive
COc1ccc2nc(N)sc2c1 | inactive
C=CCOC(=O)c1ccccc1C(=O)OCC=C | inactive
CC1(C)CC(N=C=O)CC(C)(CN=C=O)C1 (stereo not given) | inactive
Cc1ccc(N)c([N+](=O)[O-])c1 | inactive
COC(=O)CCCCC(=O)OC | inactive
C[C@H](CCC(=O)O)[C@H]1CC[C@H]2[C@@H]3CC[C@@H]4C[C@H](O)CC[C@]4(C)[C@H]3CC[C@]12C | inactive
Cc1ccccc1C | inactive
CN(C)C=O | inactive
c1ccc2c(c1)[nH]c1ccccc12 | inactive
CCCCOCCO | inactive
c1ccc2c(c1)c1cccc3ccc4cccc2c4c31 | inactive
NC1=NC(S)C2N=CN=C2N1 (stereo not given) | inactive
